RORg inh – inhibitors of mouse ROR gamma transcriptional activity; 310,000 compounds, 5.4% hits; Drosophila S2 Gal4-RORgamma UAS-luciferase reporter, 20 h; Potency, µM (series often up to 53.6 µM), for the others: top-dose activity change, negative = inhibition, hits mostly inhibitors; AID 2551; further: potency means the concentration at half of the fitted maximal effect; nearly all actives have a fitted effect of over 60% in size
Target sequence (P51450 whole entry, looked up, the tested form may be a part): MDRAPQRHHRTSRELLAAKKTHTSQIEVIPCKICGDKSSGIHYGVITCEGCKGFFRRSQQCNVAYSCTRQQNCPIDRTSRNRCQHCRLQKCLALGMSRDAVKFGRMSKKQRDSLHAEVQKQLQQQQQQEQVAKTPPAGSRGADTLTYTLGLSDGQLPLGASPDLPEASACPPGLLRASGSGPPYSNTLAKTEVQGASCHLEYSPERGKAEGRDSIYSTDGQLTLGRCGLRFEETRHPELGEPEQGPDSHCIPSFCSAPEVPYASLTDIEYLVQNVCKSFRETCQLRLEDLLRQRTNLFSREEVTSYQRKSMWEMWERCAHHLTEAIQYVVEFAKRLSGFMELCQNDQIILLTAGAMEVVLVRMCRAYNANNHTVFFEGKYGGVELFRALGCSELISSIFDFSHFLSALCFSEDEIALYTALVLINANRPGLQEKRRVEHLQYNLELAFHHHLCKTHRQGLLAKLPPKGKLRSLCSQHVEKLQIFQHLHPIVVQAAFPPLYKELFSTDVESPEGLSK
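Compounds are pin-transferred onto Drosophila Schneider cells expressing a copper-inducible Gal4–ROR gamma transactivation domain fusion. After 1 hr, copper sulfate is added to 700 uM final; luciferase is read 20 hr later.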
VP16 counter – counter-screen for ROR gamma inhibitors: Gal4-VP16 reporter | Drosophila S2 Gal4-VP16 UAS-luciferase, luminescence, 20 h | Potency, µM (series often up to 53.6 µM), without a hit: top-dose activity, negative = inhibition, usual class: inhibitors | 310,000 compounds, 3.5% hits;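 further: Gal4-VP16 expression switched on by copper sulfate through the metallothionein promoter; potency means the concentration at half of the fitted maximal effect; nearly all actives have a fitted effect of over 50% in size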
DT40 TDP1 no CPT – qHTS for Inhibitors of human tyrosyl-DNA phosphodiesterase 1 (TDP1): qHTS in cells in absence of CPT; DT40 Tdp1-/- hTDP1 cells, no CPT, ATP luminescence, 48 h; Potency, µM (highest dose often 46.2 µM), for inactives: at the highest dose activity change, negative = growth inhibition, hits mostly inhibitors; 420,000 compounds, 15% hits; AID 686978, 2013; further: potency means the concentration at half of the fitted maximal effect; nearly all actives have a fitted effect of over 55% in size
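Readout: luminescence from CellTiter-Glo after 30 min in the dark at RT. Cells: DT40 Tdp1-/- with stable hTDP1, 400/well. Exposure: compounds alone, ≥48 hr, 37 °C.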
ELG1 DNA repair – ELG1-dependent DNA repair inhibition | HEK293T ELG1-luciferase reporter, luminescence, 16 h; DNA damage induced by 5-fluorouridine | 330,000 compounds, 2.3% hits | Potency, µM (series often up to 46.1 µM), for the others: at the top dose activity change, negative = inhibition, hits mostly inhibitors; further: potency means the concentration at half of the fitted maximal effect; nearly all actives have a fitted effect of over 55% in size
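Step one: seed 2,000 cells per well. Step two: pin-transfer compound or DMSO alongside 5-fluorouridine. Step three: incubate 16 hr, 37 °C, 5% CO2. Step four: add ONE-Glo, wait 30 min, read luminescence.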
TDP1 cell CPT – DT40-hTDP1 cell growth loss with CPT; chicken DT40 Tdp1-/-;hTDP1 cells + 20 nM CPT, ATP luminescence, 48 h; Potency, µM (doses to about 46.2 µM), for the others: top-dose activity change, negative = growth inhibition, hits mostly inhibitors; 420,000 compounds, 12% hits; AID 686979; further: potency means the concentration at half of the fitted maximal effect; nearly all actives have a fitted effect of over 55% in size
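Chicken DT40 Tdp1-/- cells complemented with human TDP1, 400 cells/well, exposed to compounds plus 20 nM camptothecin for at least 48 h at 37 C; viability read as ATP content by CellTiter-Glo luminescence.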
IL-1B inflam inh – inflammasome signaling inhibition, IL-1 beta readout; THP-1 LPS/ATP IL-1B secretion, AlphaLISA, 16 h; stronger effect = lower value; activity change, % at 57.5 µM; 360,000 compounds, 4.7% hits; AID 743279; in the data active means activity change below about -50%; inconclusive means mostly about -30% to -49%
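Secreted IL-1B measured by AlphaLISA bead assay after 16 h compound exposure of THP-1 cells; compounds (final up to 57.5 uM) added 1 h before LPS (250 ng/mL) and ATP (1.25 mM) stimulation; lower signal means less secretion.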
* = called active by the depositor; ? = inconclusive; nt = no result shown; [ ] = remark or other dose. A selection: hits, their analogues and other compounds. The true share with any hit is near 21%. Unless noted, the call rests on the fitted dose curve; in most records, active means well fitted curve in the direction sought with a large enough effect; inconclusive means small, poorly fitted or top-dose-only effect, or another doubt; inactive means no such curve, though single readings can be large; an effect the other way counts as inactive or inconclusive. On the % scale 0 is the no-effect control and ±100 the full control effect.

SMILES	RORg inh	VP16 counter	DT40 TDP1 no CPT	ELG1 DNA repair	TDP1 cell CPT	IL-1B inflam inh
Cc1cccc(NC(=S)NCc2ccccc2)c1C	3.98µM*	5.62µM*	-28.2%	2.8%	-29.0%	-18.6
Fc1ccc(-c2cc(C(F)(F)F)nc(NCc3cccs3)n2)cc1	40.6%	-7.1%	?	-12.5%	-17.5%	-8.1
CC(OC(=O)Cn1[nH]c(=O)c2ccccc2c1=O)C(=O)Nc1cccc(Cl)c1 (stereo not drawn)	nt	nt	-14.0%	18.9%	?	-8.6
Cc1cccc(N2CCN(C(C(=O)NCc3ccccc3)c3ccc(C(F)(F)F)cc3)CC2)c1C (stereo not drawn)	nt	nt	?	nt	?	8.1
COc1ccc(CNC(=O)Cn2cccc2C(=O)c2ccccc2C)cc1	9.6%	?	-15.7%	?	?	-6.8
O=C(Nc1ccc(Cl)c(Cl)c1)N(Cc1c[nH]c2ccccc12)C1CCCCC1	nt	nt	9.2µM*	nt	5.8µM*	nt
O=C(COC(=O)/C=C/c1cccc(C(F)(F)F)c1)NCCN1C(=O)CSC1=O	nt	nt	?	1.0%	0.9%	-8.2
COCCNC(=S)Nc1ccccn1	17.8µM*	?	15.4%	2.1%	6.4%	-8.0
NS(=O)(=O)c1ccc(NC(=O)c2ccc3c(c2)CCN3S(=O)(=O)c2ccccc2)cc1	?	-15.8%	10.3µM*	?	23.1µM*	-4.1
Cc1cc2ccccc2n1CCNC(=O)c1ccccc1F	nt	nt	16.4µM*	nt	?	nt
COc1ccc(-c2noc(CSc3nnc(-c4ccncc4)n3-c3ccc(C)c(C)c3)n2)cc1	nt	nt	13µM*	nt	14.6µM*	nt
C[C@H](CO)N1C[C@H](C)[C@H](CN(C)C(=O)Nc2cccc(C(F)(F)F)c2)OCc2cnnn2CCCC1=O	nt	nt	-27.7%	nt	-11.9%	4.2
CCc1noc(C)c1C(=O)N(C)CC(=O)Nc1ccc(OC)cc1	nt	nt	-0.6%	15.4%	2.7%	8.3
COc1ccc(N2C(=O)CC(Sc3nc4ccccc4s3)C2=O)cc1 (stereo not drawn)	5.01µM*	?	3.66µM*	4.4%	2.91µM*	9.2
Cc1cc(Cl)ccc1OCC(=O)NCC1Cc2cc(-c3cnccn3)ccc2O1 (stereo not drawn)	nt	nt	1.2%	nt	-3.4%	nt
COc1ccc(NC(=O)C2CCC(N3C(=O)C4CCCCC4C3=O)CC2)cc1 (stereo not drawn)	2.4%	2.5%	-27.8%	-14.0%	10.2%	12.7
CCOC(=O)C1=C(C)N(C)C(=S)NC1c1ccccc1 (stereo not drawn)	6.31µM*	8.91µM*	?	-2.9%	9.2%	21.9
O=C(c1ccc(Br)cc1)N1CCN(Cc2ccccc2)CC1	-1.7%	0.4%	1.4%	-7.3%	10.8%	-25.5
O=C(CCc1nnc(-c2ccc(-c3ccccc3)cc2)o1)NCCc1ccccn1	-19.0%	?	?	?	?	8.3
O=C(Nc1nnc(-c2cccs2)o1)C1CC1	7.08µM*	7.08µM*	2.7%	?	-0.4%	3.6
COc1cccc(/C=C/C(=O)OCC(=O)Nc2ccc(S(=O)(=O)N3CCCC3)cc2)c1	29.3%	-8.5%	-26.6%	13.6%	8.0%	-12.3
COc1cccc(CNC(=O)CSC2=Nc3ccccc3N=C(c3ccc(F)cc3)C2)c1	nt	nt	?	nt	20.6µM*	nt
CCOC(=O)N1CCc2c(sc3c2c(=O)n(-c2ccc(CC)cc2)c(=O)n3CC(=O)NCC2CCCO2)C1 (stereo not drawn)	41.5%	0.0%	1.3µM*	?	4.61µM*	49.8
CC(OC(=O)c1cnc(Cl)c(Cl)c1)C(=O)NCc1ccccc1 (stereo not drawn)	nt	nt	2.6%	?	?	-87.2*
COc1cn(CC(=O)Nc2ccccc2)c(CN2CCCCC2)cc1=O	nt	nt	-7.1%	nt	2.0%	nt
SMILES	RORg inh	VP16 counter	DT40 TDP1 no CPT	ELG1 DNA repair	TDP1 cell CPT	IL-1B inflam inh
Cn1c(=O)[nH]c(NCCc2ccc(O)cc2)c([N+](=O)[O-])c1=O	nt	nt	1.2%	nt	28.4%	14.5
Oc1ccc(C(c2nnnn2C2CCCC2)N2CCc3ccccc3C2)cc1 (stereo not drawn)	-13.9%	0.5%	20.6µM*	17.5%	?	6.9
O=C(NCc1cc2ccccc2[nH]1)c1ccccc1F	-3.0%[1.91 µM]	3.3%	-5.0%	?	-19.1%	-63.7*
Cc1cccc(CC(=O)NC2CC(=O)N(c3ccccc3)C2)c1 (stereo not drawn)	nt	nt	0.1%	nt	3.9%	nt
O=C(Nc1ccc(Cl)cc1)Nc1nc(-c2ccccc2O)cs1	0.5%	-11.2%	4.61µM*	?	5.17µM*	-68.7*
Cc1ccc(NC(=O)C2CCCN(S(=O)(=O)c3cccc4cccnc34)C2)cc1 (stereo not drawn)	31.9%	-0.8%	20.6µM*	-4.5%	?	24.8
CCCc1cc(C(=O)N(C2CCCCC2)C2CCCCC2)no1	21.4%	-2.1%	29.1µM*	-19.3%	?	53.6
CCc1nc2ccc(C(=O)NCCN3CCOCC3)cn2c1N(CC)CCOC	nt	nt	?	nt	?	50.0
Cc1sc2nc(CSCC(=O)N(C)c3ccccc3)[nH]c(=O)c2c1C	?	13.1%	16.4µM*	?	23.1µM*	-10.3
COC(=O)CCN(C(=O)c1ccc(N2CCCCC2)c([N+](=O)[O-])c1)c1ccccn1	11.2%	-7.1%[10 µM]	?	-4.5%	4.0%	7.4
O=C(CCNc1cc(Cl)cc(Cl)c1)c1ccco1	-17.0%	-10.7%	13µM*	15.6%	13µM*	18.1
CCC1CN(C(=O)N2CCC(C(=O)N3CCN(c4ccccc4F)CC3)CC2)c2ccccc2O1 (stereo not drawn)	nt	nt	16.4µM*	nt	16.4µM*	nt
Cc1ccc(C)c(S(=O)(=O)N2CCN(c3nc(CN4CCOCC4)nc4sc(C)c(C)c34)CC2)c1	nt	nt	18.4µM*	?	?	-28.3
Cc1ccc(C)c(N2CCN(C(=O)c3ccc4c(=O)n(CCc5ccccc5)c(=O)[nH]c4c3)CC2)c1	nt	nt	16.4µM*	nt	20.6µM*	nt
CC(C)N(Cc1nc(-c2ccc(Cl)cc2)no1)C(=O)CCC1CCCC1	22.5%	?	?	-7.9%	?	6.4
CC(=O)Nc1ccc(NC(=O)C(c2ccccc2)N2Cc3ccccc3C2=O)cc1 (stereo not drawn)	nt	nt	1.9%	nt	9.2%	nt
Cc1ccc(N2CC(NC(=O)c3ccc4c(c3)OCO4)CC2=O)cc1 (stereo not drawn)	nt	nt	-16.9%	nt	12.8%	nt
Cc1cc(C)n(Cc2ccc(Cl)cc2Cl)c(=O)c1S(=O)(=O)c1ccccc1	28.6%	-23.5%	23.1µM*	11.1%	?	11.1

Screens (PubChem)
